We go through 36 compounds from PubChem BioAssay (Tox21).

The structures appear in SMILES notation. Records with an inconclusive call do not appear. Entries that show only a call come without a potency. Values without a mark were called inactive. Calls of active or inactive are those of the source. Calls follow the shape of the dose curve; as a rule, active = well fitted curve in the direction sought with a large enough effect in the repeat runs; inconclusive = weak or mixed curves; inactive = no such curve, though single readings can be large; an effect the other way counts as inactive or inconclusive.

The first assay can be described thus: qHTS RealTime-Glo MT Cell Viability Assay in HEK293 cells - 40 hour (AID 1224874). Also: nearly all actives have a fitted effect of over 50% in size. Particulars: RealTime-Glo luminescence; max response: active compounds read low. The gist of the method: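 Measured as luminescence from the same continuously cultured HEK293 wells at successive time points (0, 8, 16, 24, 32, 40 h) after compound addition. Reagent present from seeding; dosing at 5 h; incubation 37 C.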
In general terms: In qHTS, concentration-response curves come from the screen itself.
In the case of `COc1ccc(C#N)cc1`, the max response is -13.1%.
For `C=CC(=O)OCCN(CC)CC`, the max response is 3.34%.
Turning to `OCCC(O)CO` (centres undefined), the max response is 15.6%.
For `Cn1cccc1`, the max response was 10.4%.
Take `CCOC(OCC)C(=O)c1ccccc1`: the max response is 0.351%.
`CCCCCCCCCCCC(=O)N(CC)CC`: the max response was -24.4%.
As to `CC(=O)O[C@@H]1C[C@@H]2CC[C@@]1(C)C2(C)C`, the max response is 0.199%.
For the compound `C=C(C)C(=O)OCCC[Si](Cl)(Cl)Cl`, the max response is -5.22%.
Still for that read-out and setting: then `O=C(O)CCCCCCC(=O)O`, with 12.4%.
In the case of `CCCCCCCCCCCCCOP(=O)(O)O`, the max response is -0.341%.
As to `O=C1OC(OC(=O)c2cccnc2Nc2cccc(C(F)(F)F)c2)c2ccccc21` (centres undefined), the max response is -1.07%.

Another assay in a line: A CellTox Green Cytotoxicity Assay to monitor cytotoxicity in HEK293 cells - 24 hour (AID 1224875). Also: nearly all actives have a fitted effect of over 45% in size. Also: potency is read from the fitted curve at half-maximal effect. The note with it: CellTox Green fluorescence; series mostly up to 76.8 µM. A digest of the protocol: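 Homogeneous no-lysis format: HEK293 cell suspension mixed with CellTox Green reagent, seeded, incubated 5 h at 37 C/5% CO2, then dosed by pintool with compound in DMSO.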
In the case of `CCc1c(Br)c(Br)c(Br)c(Br)c1Br`, the Potency result is “inactive”.
Consider `COc1cccc(O)c1`, for which the Potency entry is “inactive”.
`CCCCOC(=O)C(C)CC` (centres undefined): the Potency result was “inactive”.
Take `CCOC(=O)COc1ccc(C)cc1`: the Potency result was “inactive”.
As for `CCCCN(C)C`, the Potency entry is “inactive”.
As to `[O]=[Zr]`, the Potency entry is “inactive”.
`Cc1cnccn1`: the Potency result is “inactive”.
`OCCCS`: the Potency entry is “inactive”.
`O=C(O)CCn1c2c(c3ccccc31)C[C@H](NS(=O)(=O)c1ccc(F)cc1)CC2`: the Potency entry was “inactive”.
On to `Brc1ccccn1`, for which the Potency entry was “inactive”.
Regarding `O=C1C=CC(=O)N1c1ccccc1`, the Potency is 12.3 µM (active).
As for `COc1cc(C(=O)NS(=O)(=O)c2ccccc2C)ccc1Cc1cn(C)c2ccc(NC(=O)OC3CCCC3)cc12`, the Potency entry was “inactive”.
Take `CCCCCCCCCCCCCc1ccccc1`: the Potency result was “inactive”.
Take `NCCCCCCNCCCCCCN`: the Potency entry was “inactive”.
On the same count and under the same terms, next, `Cc1cccc(Br)c1`: “inactive”; `CC(C)CCOCCC(C)C`: “inactive”; `CCc1cccc(C)c1`: “inactive”.
With `Cc1cccc(C)n1`, the Potency result is “inactive”.
`c1cc2c3c(c1)ccc1cccc(c13)C2`: the Potency is 56.1 µM (active).
Take `Clc1cccnc1`: the Potency result was “inactive”.
For the compound `Cc1ccc(O)cn1`, the Potency result was “inactive”.
As to `O=S(O)O`, the activity change is -0.851% [at 15.8 µM, active compounds read high].
Turning to `C[Si](C)(C)Cl`, the Potency entry was “inactive”.
As to `CCOCN(C(=O)CS(=O)(=O)O)c1c(C)cccc1CC`, the Potency result was “inactive”.
As to `Cc1c(-c2ccc(O)cc2)n(Cc2ccc(OCCN3CCCCCC3)cc2)c2ccc(O)cc12`, the Potency was 21.3 µM (active).
As for `COc1ccc(C#N)cc1`, the Potency result is “inactive”.
With `C=CC(=O)OCCN(CC)CC`, the Potency entry was “inactive”.
For the compound `OCCC(O)CO` (centres undefined), the Potency entry was “inactive”.
For `Cn1cccc1`, the Potency result was “inactive”.
Still for that read-out and setting: then `CCOC(OCC)C(=O)c1ccccc1`, with “inactive”; and `CCCCCCCCCCCC(=O)N(CC)CC`, with “inactive”; and `CC(=O)O[C@@H]1C[C@@H]2CC[C@@]1(C)C2(C)C`, with “inactive”.
Take `C=C(C)C(=O)OCCC[Si](Cl)(Cl)Cl`: the Potency entry is “inactive”.
The same measure, in the same setting: next, `O=C(O)CCCCCCC(=O)O`: “inactive”.
For the compound `CCCCCCCCCCCCCOP(=O)(O)O`, the Potency result is “inactive”.
Take `O=C1OC(OC(=O)c2cccnc2Nc2cccc(C(F)(F)F)c2)c2ccccc21` (centres undefined): the Potency entry is “inactive”.

Another assay can be described thus: A CellTox Green Cytotoxicity Assay to monitor cytotoxicity in HepG2 cells - 16 hour (AID 1224876). Also: nearly all actives have a fitted effect of over 45% in size. Also: potency is read from the fitted curve at half-maximal effect. The note with it: CellTox Green fluorescence; series mostly up to 76.8 µM. The gist of the method: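 Fluorescent DNA-binding dye, 600 HepG2 cells/well, 5 h preincubation then compound in DMSO; same plates read at 0–40 h, 37 C.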
Take `CCc1c(Br)c(Br)c(Br)c(Br)c1Br`: the Potency entry is “inactive”.
Take `COc1cccc(O)c1`: the Potency result is “inactive”.
As for `CCCCOC(=O)C(C)CC` (centres undefined), the Potency result is “inactive”.
The same measure, in the same setting: then `CCOC(=O)COc1ccc(C)cc1`, with “inactive”.
Consider `CCCCN(C)C`, for which the Potency result was “inactive”.
As to `[O]=[Zr]`, the Potency result was “inactive”.
`Cc1cnccn1`: the Potency result was “inactive”.
Still for that read-out and setting: next, `OCCCS`: “inactive”; `O=C(O)CCn1c2c(c3ccccc31)C[C@H](NS(=O)(=O)c1ccc(F)cc1)CC2`: “inactive”.
On the same count and under the same terms, next, `Brc1ccccn1`: “inactive”; `O=C1C=CC(=O)N1c1ccccc1`: 19.5 µM (active); `COc1cc(C(=O)NS(=O)(=O)c2ccccc2C)ccc1Cc1cn(C)c2ccc(NC(=O)OC3CCCC3)cc12`: “inactive”.
The same measure, in the same setting: next, `CCCCCCCCCCCCCc1ccccc1`: “inactive”; `NCCCCCCNCCCCCCN`: “inactive”; `Cc1cccc(Br)c1`: “inactive”.
For the compound `CC(C)CCOCCC(C)C`, the Potency result was “inactive”.
With `CCc1cccc(C)c1`, the Potency result is “inactive”.
Still for that read-out and setting: next, `Cc1cccc(C)n1`: “inactive”; `c1cc2c3c(c1)ccc1cccc(c13)C2`: “inactive”; `Clc1cccnc1`: “inactive”.
On to `Cc1ccc(O)cn1`, for which the Potency result is “inactive”.
With `O=S(O)O`, the cytotoxicity increase is -6.63% [at 15.8 µM].
On to `C[Si](C)(C)Cl`, for which the Potency entry is “inactive”.
Take `CCOCN(C(=O)CS(=O)(=O)O)c1c(C)cccc1CC`: the Potency result was “inactive”.
Turning to `Cc1c(-c2ccc(O)cc2)n(Cc2ccc(OCCN3CCCCCC3)cc2)c2ccc(O)cc12`, the Potency was 23.9 µM (active).
In the case of `COc1ccc(C#N)cc1`, the Potency entry is “inactive”.
On the same count and under the same terms, then `C=CC(=O)OCCN(CC)CC`, with “inactive”.
On to `OCCC(O)CO` (centres undefined), for which the Potency result is “inactive”.
`Cn1cccc1`: the Potency entry was “inactive”.
`CCOC(OCC)C(=O)c1ccccc1`: the Potency result was “inactive”.
`CCCCCCCCCCCC(=O)N(CC)CC`: the Potency entry was “inactive”.
The same measure, in the same setting: next, `CC(=O)O[C@@H]1C[C@@H]2CC[C@@]1(C)C2(C)C`: “inactive”; `C=C(C)C(=O)OCCC[Si](Cl)(Cl)Cl`: “inactive”; `O=C(O)CCCCCCC(=O)O`: “inactive”.
On to `CCCCCCCCCCCCCOP(=O)(O)O`, for which the Potency result was “inactive”.
Turning to `O=C1OC(OC(=O)c2cccnc2Nc2cccc(C(F)(F)F)c2)c2ccccc21` (centres undefined), the Potency result was “inactive”.

The nature of a further assay: qHTS RealTime-Glo MT Cell Viability Assay in HepG2 cells - 32 hour (AID 1224877). Also: nearly all actives have a fitted effect of over 55% in size. Also: potency is read from the fitted curve at half-maximal effect. The note with it: RealTime-Glo luminescence; series mostly up to 76.8 µM. The gist of the method:
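Cell number in HepG2 cultures estimated from NanoLuc luminescence generated by metabolic reduction of a prosubstrate by living cells. The homogeneous, nonlytic format allowed repeated reads at 0, 8, 16, 24, 32 and 40 h of compound exposure.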
Consider `CCc1c(Br)c(Br)c(Br)c(Br)c1Br`, for which the Potency entry is “inactive”.
As to `COc1cccc(O)c1`, the Potency entry was “inactive”.
Still for that read-out and setting: next, `CCCCOC(=O)C(C)CC` (centres undefined): “inactive”.
With `CCOC(=O)COc1ccc(C)cc1`, the Potency entry is “inactive”.
`CCCCN(C)C`: the Potency entry is “inactive”.
For `[O]=[Zr]`, the Potency result is “inactive”.
As to `Cc1cnccn1`, the Potency result was “inactive”.
Take `OCCCS`: the Potency entry was “inactive”.
Turning to `O=C(O)CCn1c2c(c3ccccc31)C[C@H](NS(=O)(=O)c1ccc(F)cc1)CC2`, the Potency result is “inactive”.
Consider `Brc1ccccn1`, for which the Potency entry is “inactive”.
On to `O=C1C=CC(=O)N1c1ccccc1`, for which the Potency was 12.3 µM (active).
Still for that read-out and setting: then `COc1cc(C(=O)NS(=O)(=O)c2ccccc2C)ccc1Cc1cn(C)c2ccc(NC(=O)OC3CCCC3)cc12`, with “inactive”; and `CCCCCCCCCCCCCc1ccccc1`, with “inactive”.
Take `NCCCCCCNCCCCCCN`: the Potency result is “inactive”.
In the case of `Cc1cccc(Br)c1`, the Potency result was “inactive”.
On the same count and under the same terms, then `CC(C)CCOCCC(C)C`, with “inactive”; and `CCc1cccc(C)c1`, with “inactive”.
For the compound `Cc1cccc(C)n1`, the Potency entry is “inactive”.
Turning to `c1cc2c3c(c1)ccc1cccc(c13)C2`, the Potency result is “inactive”.
For `Clc1cccnc1`, the Potency entry was “inactive”.
Regarding `Cc1ccc(O)cn1`, the Potency result is “inactive”.
On to `O=S(O)O`, for which the activity change, negative = cytotoxic is 4.15% [at 15.8 µM].
As to `C[Si](C)(C)Cl`, the Potency entry is “inactive”.
In the case of `CCOCN(C(=O)CS(=O)(=O)O)c1c(C)cccc1CC`, the Potency result is “inactive”.
Turning to `Cc1c(-c2ccc(O)cc2)n(Cc2ccc(OCCN3CCCCCC3)cc2)c2ccc(O)cc12`, the Potency is 9.52 µM (active).
As for `COc1ccc(C#N)cc1`, the Potency result is “inactive”.
In the case of `C=CC(=O)OCCN(CC)CC`, the Potency result is “inactive”.
With `OCCC(O)CO` (centres undefined), the Potency entry is “inactive”.
`Cn1cccc1`: the Potency entry was “inactive”.
As to `CCOC(OCC)C(=O)c1ccccc1`, the Potency entry was “inactive”.
For the compound `CCCCCCCCCCCC(=O)N(CC)CC`, the Potency entry is “inactive”.
On to `CC(=O)O[C@@H]1C[C@@H]2CC[C@@]1(C)C2(C)C`, for which the Potency entry is “inactive”.
Regarding `C=C(C)C(=O)OCCC[Si](Cl)(Cl)Cl`, the Potency result was “inactive”.
`O=C(O)CCCCCCC(=O)O`: the Potency entry was “inactive”.
On the same count and under the same terms, then `CCCCCCCCCCCCCOP(=O)(O)O`, with “inactive”.
As to `O=C1OC(OC(=O)c2cccnc2Nc2cccc(C(F)(F)F)c2)c2ccccc21` (centres undefined), the Potency entry was “inactive”.
